Experimental data: article PMC4336329 (PLoS ONE, 2015)
Screen size: about 310,000 compounds; about 2,200 (0.71%) showed an effect of 50% or more. The effect is printed as a negative number. What follows is part of a selection rich in strong results, with near analogues and random picks from the rest.

Each compound was assayed against human ether-à-go-go-related gene (hERG) potassium channel (human, UniProt Q12809) (assay: primary screen, population patch clamp on CHO cells stably expressing hERG; higher = less effect of the substance).
Sequence of human ether-à-go-go-related gene (hERG) potassium channel (Q12809 whole entry, looked up): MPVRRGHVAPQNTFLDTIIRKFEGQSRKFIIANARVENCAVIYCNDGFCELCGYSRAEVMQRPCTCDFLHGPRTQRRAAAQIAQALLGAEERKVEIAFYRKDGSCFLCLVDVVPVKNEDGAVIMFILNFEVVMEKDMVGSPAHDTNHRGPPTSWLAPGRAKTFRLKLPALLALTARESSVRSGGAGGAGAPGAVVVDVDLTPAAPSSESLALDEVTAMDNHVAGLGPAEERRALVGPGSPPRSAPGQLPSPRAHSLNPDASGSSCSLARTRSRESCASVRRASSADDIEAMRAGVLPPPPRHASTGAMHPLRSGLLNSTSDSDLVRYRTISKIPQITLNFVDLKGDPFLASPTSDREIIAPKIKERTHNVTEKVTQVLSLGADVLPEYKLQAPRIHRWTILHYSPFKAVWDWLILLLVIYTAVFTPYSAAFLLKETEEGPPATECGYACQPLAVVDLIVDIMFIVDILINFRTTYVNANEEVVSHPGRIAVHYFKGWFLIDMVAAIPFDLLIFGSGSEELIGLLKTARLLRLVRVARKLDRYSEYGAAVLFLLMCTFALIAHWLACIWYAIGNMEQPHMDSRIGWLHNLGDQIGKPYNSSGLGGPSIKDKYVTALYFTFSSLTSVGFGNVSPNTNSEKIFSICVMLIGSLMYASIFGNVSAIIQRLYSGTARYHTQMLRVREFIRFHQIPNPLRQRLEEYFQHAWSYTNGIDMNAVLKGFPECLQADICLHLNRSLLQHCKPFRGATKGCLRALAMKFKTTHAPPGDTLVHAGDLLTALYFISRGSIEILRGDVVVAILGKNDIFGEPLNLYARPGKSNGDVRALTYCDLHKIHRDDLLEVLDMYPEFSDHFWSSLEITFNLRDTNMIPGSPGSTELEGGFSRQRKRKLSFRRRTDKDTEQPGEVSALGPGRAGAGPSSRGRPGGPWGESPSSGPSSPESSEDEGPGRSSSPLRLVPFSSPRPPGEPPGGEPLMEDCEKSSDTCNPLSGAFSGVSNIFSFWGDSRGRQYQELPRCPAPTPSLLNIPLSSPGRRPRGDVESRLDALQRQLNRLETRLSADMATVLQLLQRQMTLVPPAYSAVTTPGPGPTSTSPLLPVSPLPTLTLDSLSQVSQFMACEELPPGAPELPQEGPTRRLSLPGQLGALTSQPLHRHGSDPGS

SMILES	hERG current change (%, negative = inhibition) at 1uM [%]
CC(C)NC(=S)N=Nc1c(O)[nH]c2ccc([N+](=O)[O-])cc12	18.4
O=C(COC(=O)c1ccc[nH]c1=O)Nc1ccc2c(c1)OC(F)(F)O2	9.4
CCCS(=O)(=O)N1CCN(C(=O)COc2ccc(OC)cc2)CC1.O=C(O)C(=O)O	11.7
Cl.O=C(Nc1ccc(Br)cn1)c1ccc(Br)s1	13.3
CC(C)Oc1ccc(CN2CCC(n3nccc3NC(=O)c3cccnc3)CC2)cc1	-52.6
CCn1cc(C(=O)NCCCN2CC(C)CC(C)C2)c(=O)c2cc(S(=O)(=O)N(C)C)ccc21 (centres unmarked)	-17.3
Cc1cc(C)c2cc(CN(CCO)C(=O)Nc3ccc(Cl)cc3)c(=O)[nH]c2c1	3.03
COC(=O)c1ccc(C(=O)NC2CCCc3c2cnn3-c2ccc(C)c(C)c2)cc1 (centres unmarked)	12.4
Cc1nn(-c2cccc(Cl)c2)c2c1C(c1ccncc1)C(C#N)=C(N)O2 (centres unmarked)	5.94
CSc1ccc(/C=C2\CCn3c2nc2cc(C(=O)O)ccc2c3=O)cc1	15.6
CCOc1ccccc1CN1CCN(Cc2cccc3nonc23)CC1CCO (centres unmarked)	-50
CC(=O)c1coc2ccc(OCC(=O)O)cc12	-0.294
COc1ccc(-c2[nH]ncc2CN2CCC(C(=O)c3ccc(F)cc3)CC2)cc1	-70.5
O=C(Nc1ccc(Cl)cc1)c1cncs1	11.3
CC(=O)OCCNc1cc(SC(C)C)c2nonc2c1[N+](=O)[O-]	3.63
c1csc(CN2CCN(Cc3cccs3)C2c2cccs2)c1	4.62
NC(=O)c1ccc(-c2nnn(CC(=O)N(C3CCCCC3)C3CCS(=O)(=O)C3)n2)cc1 (centres unmarked)	9.79
CC1CCN(CCCNC(=O)c2ccc(CSCc3cccc(Cl)c3)o2)CC1	-62.4
Cc1ccc(OCC(=O)Nc2ccc3c(c2)nc(CCN2CCN(C)CC2)n3C)cc1	-5.14
COc1ccc(N2CCN(C(=O)c3ccc(F)cc3)CC2)c([N+](=O)[O-])c1	-38.3
O=S(=O)(c1ccccc1OC(F)(F)F)N1CCN(c2ccnc3cc(Cl)ccc23)CC1	9.89
CC(=O)N1N=C(c2ccc(Br)cc2)CC1c1cn(C)c2ccccc12 (centres unmarked)	9.41

SMILES	hERG current change (%, negative = inhibition) at 1uM [%]
O=C(c1cccc(C(F)(F)F)c1)N1CCCC1	8.42
CCOc1ccc(NC(=O)CCC(=O)c2ccc(OC)cc2)cc1	16.1
Cc1cc2nnc(SCc3ccccc3)n2c(N)n1	-5.86
CCN(CC)CCn1c(NC(=O)c2ccc(Cl)cc2)nc2ccccc21	-0.305
O=C(N/N=C/c1ccccc1)C1CCCN1C(=O)c1cc([N+](=O)[O-])cc([N+](=O)[O-])c1 (centres unmarked)	12.4
OCC1(CCOc2ccccc2)CCN(Cc2ccc3c(c2)OCCO3)CC1	-31.2
CCC(C(=O)NN1C(=O)c2ccccc2C1=O)c1ccccc1 (centres unmarked)	13.8
COc1ccc(/C=N/NC(=O)c2cc(OC)c(OC)c(OC)c2)cc1CN1CCc2cc(OC)c(OC)cc2C1C (centres unmarked)	-21.9
CCN(c1ccc(NC(=O)c2ccc(Cl)nc2)cc1)C(C)C	12.2
O=C(c1ccc(F)cc1)C1CCN(C(=O)c2ccc(F)cc2)CC1	2.31
COc1ccccc1Nc1ncnc2ccc(C)cc12	12.7
CNc1nnc(-c2ccc(C)cc2)c2ccccc12	-5.45
CC1CCN(CCOc2ccc(C(=O)c3ccccc3)cc2)CC1.O=C(O)C(=O)O	3.49
COc1cccc(CN(C)CC(O)COC(c2ccccc2)c2ccccc2C)c1 (centres unmarked)	-8.56
O=C(CCc1ccccc1)N1CCN(c2ccc([N+](=O)[O-])cc2)CC1	-67.4
Cc1nonc1C(=O)N1CCCC(N2CCN(c3ccc(F)cc3)CC2)C1 (centres unmarked)	-17.7
Cc1cc(C)nc(SCc2n[nH]c(=S)n2C)n1	7.9
CCOC(=O)c1c(CSc2ccsc2)n(C)c2cc(Br)c(O)c(CN(C)C)c12.Cl	-88.5
Cc1cccc(C)c1OCC(O)CN1CCN(c2ccccn2)CC1 (centres unmarked)	-1.11
O=C(NCc1ccncc1)c1cc(S(=O)(=O)N2CCOCC2)c(Cl)cc1Cl	12.6
Cc1ccc(S(=O)(=O)N2CCN(Cc3ccccc3)CC2)cc1	10
OCCC1CN(CCCn2cccn2)CCN1Cc1ccccc1 (centres unmarked)	8.59
